Tgondii IFNg: blocks Toxoplasma gondii growth in the presence of IFN-gamma; Toxoplasma gondii growth in IFN-gamma-treated host cells; active compounds read low; activity change, negative = inhibition, % (concentration not given with the values); 3.8% of 69,000 active; AID 1259416; in the data active = activity change below about -70%, passing the limit was not always enough;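 note: host cells are HeLa cells infected with Toxoplasma gondii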
The depositor's hits bear a star. The full list was thinned out, with hits kept by preference.

How did Cc1ccc(Oc2ccc(CNC(=O)c3c(-c4ccncc4)noc3C)cc2)cc1 do in these assays?
Tgondii IFNg: -84*

What do the screens show for `CN(Cc1cccc2ncccc12)C(=O)c1cccc(C2CCNC2)c1` (centres undefined)?
Tgondii IFNg: 4

Results for CCC(=O)N1CCC2(CCOCC2COc2ccccn2)CC1 (centres undefined) ?
Tgondii IFNg: 0

Results for CCCN1C(=O)CCc2cc(NS(=O)(=O)c3cccs3)ccc21 ?
Tgondii IFNg: 5

What do the screens show for `Cc1noc(C)c1C(=O)Nc1ccc(Cl)cc1`?
Tgondii IFNg: 10

Results for Cc1cc(CN(C)Cc2nc3ccccc3n2C(C)c2ccccc2)n[nH]1 (centres undefined) ?
Tgondii IFNg: -79*

What do the screens show for `COc1ccc(S(=O)(=O)N2CCC3(CC2)Nc2cc(C)ccc2-n2cccc23)cc1Cl`?
Tgondii IFNg: 13

Results for Cc1ccc(C)c(-c2nc(Cn3c(=O)c4cccnc4n(-c4ccccc4)c3=O)c(C)o2)c1 ?
Tgondii IFNg: 9

How did O=C1CC(c2ccccc2)=NN1c1ccccc1 do in these assays?
Tgondii IFNg: -39

What do the screens show for `Cc1c(C(=O)CSc2ccc(Cl)cc2)sc2ccc(Cl)cc12`?
Tgondii IFNg: -57

How did COc1ccc(CC(=O)N2CCC3(CC2)Nc2cc(OC)ccc2-n2cccc23)cc1 do in these assays?
Tgondii IFNg: 51

How did O=C(c1cncc(Oc2ccccc2CN2CCOCC2)n1)N1CCCC1 do in these assays?
Tgondii IFNg: -38

What do the screens show for `O=C(Nc1ccncc1)Nc1ccc(-c2nc(N3CCOCC3)nc(N3C4CCC3COC4)n2)cc1`?
Tgondii IFNg: -74*

How did O=C(c1cccc(N2CCCC2=O)c1)N1C[C@@H]2C3CCC(CC3)[C@@H]2C1 do in these assays?
Tgondii IFNg: -1

What do the screens show for `CN1CCN2c3ccccc3Cc3ccccc3C2C1` (centres undefined)?
Tgondii IFNg: -1

How did COc1cccc(C(=O)N2CCN(Cc3cn(CCO)nc3C)CC2)c1 do in these assays?
Tgondii IFNg: 0

Results for Cc1coc2c1C(=O)C(=O)c1c-2ccc2c(C)cccc12 ?
Tgondii IFNg: -72*

How did Cn1ccc2c(-c3cc(N)nc(N4CCOCC4)n3)ccnc21 do in these assays?
Tgondii IFNg: -17

How did C=CCOC(=O)N1CCC2(CC1)CNC(=O)C2 do in these assays?
Tgondii IFNg: 0

Results for COc1cc(NC(=O)Cn2c(=O)cc(C(=O)N3CCOCC3)c3ccccc32)cc(OC)c1 ?
Tgondii IFNg: 12

How did CCCCC[C@H](O)/C=C/[C@H]1[C@H](O)CC(=O)[C@@H]1CCCCCCC(=O)O do in these assays?
Tgondii IFNg: 14

What do the screens show for `COc1ccc(-c2nc(C)c(CCNC(=O)c3ccc(Br)o3)s2)cc1OC`?
Tgondii IFNg: inactive

What do the screens show for `COc1ccccc1/C=C/CN1CCN(C)C(C(=O)O)C1` (centres undefined)?
Tgondii IFNg: 5

What do the screens show for `CC(C)c1nc(N2CCCC(O)(CN(C)C)CC2)no1` (centres undefined)?
Tgondii IFNg: -1

Results for COc1cc2c(cc1C1CC(=O)Nc3[nH]ncc31)OCCCO2 (centres undefined) ?
Tgondii IFNg: -6

Results for CCOc1ccc(C2(c3ccc(Cl)cc3)CCCC2)cc1 ?
Tgondii IFNg: 18

What do the screens show for `FC(F)(F)COc1nc(NCc2ccccc2)nc(OCC(F)(F)F)n1`?
Tgondii IFNg: -70

Results for COC(=O)c1sccc1S(=O)(=O)N1CCN(c2ncnc3c(C)csc23)CC1 ?
Tgondii IFNg: -85*

Results for CCC(=O)N1CCOCC2(CCC(CN(C)Cc3ccco3)O2)C1 (centres undefined) ?
Tgondii IFNg: -41

What do the screens show for `C[C@H](CCC(=O)O)[C@H]1CC[C@H]2[C@@H]3[C@@H](O)C[C@@H]4C[C@H](O)CC[C@]4(C)[C@H]3CC[C@]12C`?
Tgondii IFNg: 11

What do the screens show for `CCN1c2cc(C)ccc2-n2cccc2C12CCN(C(=O)NC(C)C(=O)OC)CC2` (centres undefined)?
Tgondii IFNg: 63

What do the screens show for `Nc1nc(N)c2c(OCc3ccc(C(F)(F)F)cc3)cccc2n1`?
Tgondii IFNg: -74*

How did CC1CN(C(=O)c2nc3c(n2C(C)C)CCN(Cc2ccccc2)C3)CC(C)O1 (centres undefined) do in these assays?
Tgondii IFNg: -49

How did Fc1ccc(-n2cc(CCCCN3CCC4(CC3)OCc3ccccc34)c3ccccc32)cc1 do in these assays?
Tgondii IFNg: -76*

Results for COc1cc(OC)c(NC(=O)NCC(c2cccnc2)c2cn(C)c3ccccc23)cc1Cl (centres undefined) ?
Tgondii IFNg: inactive

How did Cc1cccc(S(=O)(=O)Nc2ccc3c(c2)CCC(=O)N3CC(C)C)c1 do in these assays?
Tgondii IFNg: -69

Results for CC(c1cccc(-c2nccn2CCc2cn[nH]c2)c1)N(C)C (centres undefined) ?
Tgondii IFNg: -64

What do the screens show for `COCC(=O)N1CC[C@@H](N2CCN(C)CC2)[C@H]1Cc1ccncc1`?
Tgondii IFNg: 15

What do the screens show for `COc1ccc(C(C)NC(=O)c2cn3c(n2)CCCC3)cc1OC` (centres undefined)?
Tgondii IFNg: 110

Results for CCCCOc1ccc(C(=O)NCCc2csc(-c3cccc(F)c3)n2)cc1 ?
Tgondii IFNg: -81*
